This note sets out measurements from PubChem BioAssay.

Active and inactive are the calls of the source.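 The calls were made as follows, unless noted: active = visually confirmed hit in the image check and inhibition above 20%; inconclusive = visually confirmed hit but inhibition not above 20%; inactive = no visual hit in the image check.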

A short description of test [1]: inhibitors of TNFa-induced NFkB p65 translocation, primary screen, imaging, HUVEC, MLSMR starter and 10KST1 sets (AID 438;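 active = inhibition above 20% together with a positive visual image hit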;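 also: compound added about 3h40 before a 20 min TNFalpha stimulation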;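 as to inhibition: signal is the nuclear over cytoplasmic p65 intensity ratio per well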). The following applies: HUVEC TNFa-induced p65 nuclear translocation; cell count: measured here: nuclei count (cytotoxicity indicator), at 2.08 µM; inhibition: at 2 µM, stronger effect = higher value, 0% TNFa-plus-vehicle, 100% no-TNFa wells.
A short description of test [2]: reduction of polyQ htt aggregates in cells – imaging, exon1htt(103Q)mCFP cells, high-content imaging, primary screen (AID 483;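 active = visual image review flags a hit and inhibition of aggregation exceeds 20%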;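 also: compound exposure lasted 3 days before fixation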;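 as to nuclei count: percent of the per-plate median nuclei count of sample wells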). The following applies: exon1htt(103Q)mCFP cell line, aggregate imaging, at 2 µM; inhibition of aggregation: stronger effect = higher value; nuclei count: measured here: cell count, toxicity.
Test [3] in a line: endothelial E-selectin expression blockers – imaging, HUVEC, immunofluorescence, MLSMR starter and 10KST1 sets, primary screen (AID 487).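 As to inhibition: signal is fraction of cell area covered by stained E-selectin grains.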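 As to nuclei count: 100% = median nuclei count of all wells on the same plate.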 The following applies: HUVEC TNFalpha-induced E-selectin immunofluorescence imaging, at 2 µM; inhibition: stronger effect = higher value; nuclei count: measured here: cell number, toxicity.
The target of test [4] is Voltage-gated potassium channel subunit beta-2 (Rattus norvegicus) (UniProt P62483). Description: inhibitors of rat Kvbeta2 reductase activity – biochemical, NADPH fluorescence, primary screen (AID 622;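 active = fluorescence slope higher than the sample average by over 3 SD, cut at about -0.22 in these data, passing the limit was not always enough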;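 also: slope of raw intensity against log time taken from 70 to 1610 s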). The following applies: recombinant KvBeta, 4-cyanobenzaldehyde reduction, at 10 µM, stronger effect = higher value.
For test [5] the target is unchanged. Nature of the test: enhancers of rat Kvbeta2 NADPH turnover – biochemical, NADPH fluorescence, primary screen (AID 623;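 active = NADPH fluorescence slope more negative than the mean of all samples by about 3 SD, 99.7% confidence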;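 also: fluorescence intensity change per second fitted from 20 to 320 s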). The following applies: Recombinant KvBeta, NADPH fluorescence decrease slope, 10 min; at 10 µM; stronger effect = lower value.
Test [6] concerns the target Alpha-2C adrenergic receptor (Homo sapiens) (UniProt P18825). Description: compounds altering alpha2C-coupled GIRK flux – cell-based, HEK293 alpha2C/GIRK1/2, thallium flux, primary screen (AID 624;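 active = fluorescence slope after compound addition differing from the mean of all screened samples at 99.7% confidence, in either direction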;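 also: slope of fluorescence ratio to pre-addition baseline per second over 15 to 24 s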). Particulars: thallium flux BTC fluorescence, at 10 µM, actives lie on both sides.
Test [7] in a line: blockers of RIG-like receptor reporter activation – cell-based, Sendai virus stimulus, luciferase, 10K MLSCN set, TLR/RLR signaling modifier project, primary screen (AID 602276;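 active = inhibition at or above 50% at 10 µM; inactive = inhibition below 50%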;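 also: firefly luciferase from ISG56 promoter only with Renilla not read in this screen; 0% = Sendai virus plus DMSO and 100% = medium plus DMSO without virus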). Particulars: HEK293 RL24 IRF3 luciferase reporter, at 10 µM, stronger effect = higher value. (In general: A reporter such as luciferase makes a cellular process visible.)
A short description of test [8]: TLR3 IRF3 reporter activation blockers – cell-based, poly I:C stimulus, luciferase, 10K MLSCN set, primary screen (AID 602277;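 active = inhibition of the reporter signal at or above 50%; inactive = inhibition below 50%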). Particulars: HEK293-TLR3 RL24 IRF3 luciferase reporter, at 10 µM, stronger effect = higher value.

Sequence of Alpha-2C adrenergic receptor (Homo sapiens) (P18825 whole entry, looked up): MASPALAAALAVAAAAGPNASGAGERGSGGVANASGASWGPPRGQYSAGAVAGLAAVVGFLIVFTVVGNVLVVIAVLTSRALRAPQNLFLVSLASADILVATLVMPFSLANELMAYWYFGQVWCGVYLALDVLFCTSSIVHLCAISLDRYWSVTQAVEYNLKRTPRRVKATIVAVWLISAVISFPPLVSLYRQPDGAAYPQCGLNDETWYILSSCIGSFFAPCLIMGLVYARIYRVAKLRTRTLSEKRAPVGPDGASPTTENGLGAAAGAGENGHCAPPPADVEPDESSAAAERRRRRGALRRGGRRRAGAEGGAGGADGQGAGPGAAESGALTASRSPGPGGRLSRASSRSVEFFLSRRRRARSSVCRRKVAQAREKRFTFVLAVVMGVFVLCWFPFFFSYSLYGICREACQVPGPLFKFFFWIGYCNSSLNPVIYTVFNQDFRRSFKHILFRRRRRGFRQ
Sequence of Voltage-gated potassium channel subunit beta-2 (Rattus norvegicus) (P62483 whole entry, looked up): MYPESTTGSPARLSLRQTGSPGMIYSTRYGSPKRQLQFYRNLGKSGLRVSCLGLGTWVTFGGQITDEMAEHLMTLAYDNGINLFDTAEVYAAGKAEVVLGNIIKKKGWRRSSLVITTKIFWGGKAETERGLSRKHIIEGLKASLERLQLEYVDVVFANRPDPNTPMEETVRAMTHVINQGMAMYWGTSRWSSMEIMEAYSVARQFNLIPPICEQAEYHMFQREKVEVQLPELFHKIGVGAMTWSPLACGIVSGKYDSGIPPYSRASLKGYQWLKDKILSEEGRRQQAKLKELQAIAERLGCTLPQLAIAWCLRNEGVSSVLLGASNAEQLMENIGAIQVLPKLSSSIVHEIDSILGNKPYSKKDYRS

As to `COC(=O)C1=C(N)OC2=C(C(=O)CCC2)C1c1cccs1` (stereo not drawn), in test [1], the cell count worked out at 491. The inhibition – broadly, the relative decrease from the control value, in per cent – is 3.2% (inactive) in test [1], 44.1% (inactive) in test [3], 2.58% (inactive) in test [7] and 21.7% (inactive) in test [8]. Further, the inhibition of aggregation in test [2] was 27.3% (inactive). The nuclei count in test [2] is 52%; in test [3], 103%. Also, the fluorescence slope in test [4] is -0.49 (inactive). In addition, the NADPH fluorescence slope in test [5] was -3.8e-05 (inactive). In addition, the slope in test [6] is 0.00743 (inactive).

For `O=C1c2ccccc2C(Nc2ccc3c(c2)OCO3)N1Cc1ccc2c(c1)OCO2` (stereo not drawn), the cell count in test [1] was found to be 529. Also, the inhibition is -8.5% (inactive) in test [1], -0.3% (inactive) in test [3], -3.95% (inactive) in test [7] and 27.2% (inactive) in test [8]. In addition, the inhibition of aggregation in test [2] was -8.3% (inactive). Also, the figures for the nuclei count in test [2] and in test [3] were 63.8% and 107%, respectively. For the same molecule, the fluorescence slope in test [4] was -0.398 (inactive). The NADPH fluorescence slope in test [5] is -2.6e-05 (inactive). Also, the slope in test [6] is 0.00394 (inactive).

Turning to `CCC(=O)Nc1cc(C(=O)NCC2CCCN2CC)c(OC)cc1N(C)C` (stereo not drawn), the cell count in test [1] turned out to be 448. Further, the inhibition is -0.5% (inactive) in test [1], -37.7% (inactive) in test [3], 0.262% (inactive) in test [7] and 6.05% (inactive) in test [8]. Moreover, the inhibition of aggregation in test [2] was -23.1% (inactive). Further, the values for the nuclei count in test [2] and in test [3] were 98.8% and 104%, respectively. Further, in test [4], the fluorescence slope was -0.525 (inactive). Besides, in test [5], the NADPH fluorescence slope is 1.6e-05 (inactive). Moreover, in test [6], the slope was 0.00562 (inactive).

Take `N#Cc1cnn(Cc2ccc(Cl)cc2)c1N`: the cell count in test [1] was determined as 628. Also, the inhibition was 4.5% (inactive) in test [1], -28.9% (inactive) in test [3], 7.9% (inactive) in test [7] and 25.7% (inactive) in test [8]. In addition, in test [2], the inhibition of aggregation was -3.8% (inactive). The nuclei count in test [2] came out at 110%; in test [3], 91.4%. Also, the fluorescence slope in test [4] is -0.466 (inactive). In addition, the NADPH fluorescence slope in test [5] was -5.6e-05 (inactive). In addition, the slope in test [6] was 0.00625 (inactive).

Consider `Cn1c(=O)cc(OCC(=O)NCCCN2CCN(Cc3ccccc3)CC2)c2ccccc21`, for which the cell count in test [1] came to 505. For the same molecule, the inhibition is -6.9% (inactive) in test [1], -124% (inactive) in test [3], -11.8% (inactive) in test [7] and 31.2% (inactive) in test [8]. Moreover, the inhibition of aggregation in test [2] was 4.5% (inactive). Besides, the nuclei count in test [2] amounted to 86.8%; in test [3], 135%. In addition, the fluorescence slope in test [4] was -0.556 (inactive). In test [5], the NADPH fluorescence slope is 2.6e-05 (inactive). Besides, the slope in test [6] is 0.00749 (inactive).

As for `CCOc1ccc(S(=O)(=O)n2c(C)nc3ccccc32)cc1`, in test [1], the cell count was found to be 781. For the same molecule, the inhibition in test [1] is -5.8% (inactive); in test [3], -99.9% (inactive); in test [7] it was 49.1% (inactive); in test [8], 5.17% (inactive). Further, the inhibition of aggregation in test [2] is -0.6% (inactive). Moreover, the nuclei count in test [2] came to 101%; in test [3] it was 115%. Also, the fluorescence slope in test [4] was -0.627 (inactive). In addition, the NADPH fluorescence slope in test [5] is 9.2e-06 (inactive). Moreover, the slope in test [6] is 0.00517 (inactive).

Consider `CCSc1nc2ccccc2n1CCC(=O)O`, for which the cell count in test [1] was 615. The inhibition in test [1] was -62.2% (inactive); in test [3], -96.2% (inactive); in test [7] it was 10.2% (inactive); in test [8] it was 18.3% (inactive). Besides, in test [2], the inhibition of aggregation is 1.9% (inactive). The results for the nuclei count in test [2] and in test [3] were 85.7% and 111%, respectively. For the same molecule, the fluorescence slope in test [4] was -0.49 (inactive). Further, the NADPH fluorescence slope in test [5] is -0.000157 (inactive). The slope in test [6] was 0.00453 (inactive).

With `CCOc1ccc(N(C(C)C(=O)NC2CCCCCC2)S(C)(=O)=O)cc1` (stereo not drawn), the cell count in test [1] was found to be 355. Further, the inhibition in test [1] was 2.7% (inactive); in test [3], -40.2% (inactive); in test [7], 3.76% (inactive); in test [8] it was 19.7% (inactive). Moreover, in test [2], the inhibition of aggregation is -10.8% (inactive). Moreover, the nuclei count was 109% in test [2] and 107% in test [3]. Further, the fluorescence slope in test [4] is -0.342 (inactive). Moreover, the NADPH fluorescence slope in test [5] is -4e-05 (inactive). In test [6], the slope is 0.00764 (inactive).
